Inconclusive results are not listed. Entries that show only a call come without a potency. Unmarked numbers belong to inactive results. Calls of active or inactive are those of the source. Unless noted, the call rests on the fitted dose curve; in most records, active means well fitted curve in the direction sought with a large enough effect; inconclusive means small, poorly fitted or top-dose-only effect, or another doubt; inactive means no such curve, though single readings can be large; an effect the other way counts as inactive or inconclusive.
Key:
[1] = molecular target: Aldehyde dehydrogenase, mitochondrial (Homo sapiens) (UniProt P05091); assay: qHTS for Inhibitors of the Aldehyde Dehydrogenase Family (ALDH2) Confirmatory screens (AID 2061303; active means well fitted inhibition curve with a large enough effect; title and protocol of this record describe different tests; further: nearly all actives have a fitted effect of over 45% in size; further: potency means the concentration at half of the fitted maximal effect)
[2] = qHTS for Inhibitors of the Aldehyde Dehydrogenase Family (ALDH1A2, ALDH1A3, ALDH2, ALDH3A1) (AID 2061307); further: nearly all actives have a fitted effect of over 50% in size; on potency: test system not described further here; potency means the concentration at half of the fitted maximal effect
[3] = molecular target: Retinaldehyde dehydrogenase 3 (Homo sapiens) (UniProt P47895); assay: qHTS for Inhibitors of the Aldehyde Dehydrogenase Family (ALDH1A3) Primary screen (AID 2061315)
[4] = molecular target: Aldehyde dehydrogenase 1A1 (Homo sapiens) (UniProt P00352); assay: qHTS for Inhibitors of the Aldehyde Dehydrogenase Family (ALDH1A1) Confirmatory screens (AID 2061316); further: nearly all actives have a fitted effect of over 65% in size; further: potency means the concentration at half of the fitted maximal effect
[5] = molecular target: Retinal dehydrogenase 2 (Homo sapiens) (UniProt O94788); assay: qHTS for Inhibitors of the Aldehyde Dehydrogenase Family (ALDH1A2) Confirmation screens (AID 2061314); further: nearly all actives have a fitted effect of over 65% in size; further: potency means the concentration at half of the fitted maximal effect
[6] = molecular target: Retinaldehyde dehydrogenase 3 (Homo sapiens) (UniProt P47895); assay: qHTS for Inhibitors of the Aldehyde Dehydrogenase Family (ALDH1A3) Validation screen (AID 2061312); further: nearly all actives have a fitted effect of over 45% in size
[7] = BET inhibitor-based combinations targeting novel dependencies in MECOM-rearranged (r) AML: OCI-AML3 cell line (AID 2202232); settings: Potency: OCI-AML3 viability; further: potency means the concentration at half of the fitted maximal effect; nearly all actives have a fitted effect of over 35% in size
Summary of the method: (§1)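 Cells were plated at 500 per well and exposed to an 11-point dose series of each drug for 48 hr. Viability was measured by CellTiter-Glo luminescence, normalized to DMSO and empty-well controls, and summarized as AUC and per-cell-line Z-AUC.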

[8] = BET inhibitor-based combinations targeting novel dependencies in MECOM-rearranged (r) AML: MV-4-11 cell line (AID 2202233); further: potency means the concentration at half of the fitted maximal effect; nearly all actives have a fitted effect of over 45% in size
Summary of the method: (§2)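 Activity is given as area under the curve and as Z-AUC, mean-centred within each cell line. It comes from 11-point dose curves normalized to DMSO and empty wells. CellTiter-Glo luminescence was read after 48 hr drug exposure of 500 cells/well.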

[9] = BET inhibitor-based combinations targeting novel dependencies in MECOM-rearranged (r) AML: HNT-34 cell line (AID 2202234); further: potency means the concentration at half of the fitted maximal effect; nearly all actives have a fitted effect of over 35% in size
Summary of the method: as §2

[10] = BET inhibitor-based combinations targeting novel dependencies in MECOM-rearranged (r) AML: AML-194 cell line (AID 2202237; further: potency means the concentration at half of the fitted maximal effect; nearly all actives have a fitted effect of over 40% in size)
Summary of the method: as §1

O=C(OCC#CCSc1nnc(-c2ccco2)o1)c1ccc(F)cc1
Potency [1]: 15.9 µM (active)
Potency [2]: inactive
Potency [3]: inactive
Potency [4]: 8.96 µM (active)

O=S1(=O)N=C(Oc2ccccc2Br)c2ccccc21
Potency [1]: inactive
Potency [2]: inactive
Potency [3]: inactive

COc1cccc(Cc2nc3ccccc3nc2SCC(=O)N2CCN(c3ccccc3)CC2)c1
Potency [1]: inactive
Potency [2]: inactive
Potency [5]: inactive
Potency [4]: inactive

CCCCc1ccc(NC(=O)CSc2nc3ccccc3nc2N2CCOCC2)cc1
Potency [1]: inactive
Potency [2]: inactive
Potency [4]: inactive

CCOc1ccc(NC(=O)C2CCN(c3cnn(Cc4ccccc4)c(=O)c3)C2)cc1 (stereo not given)
Potency [1]: inactive
Potency [2]: inactive
Potency [5]: inactive

Cc1ccnc(NC(=S)N2CCN(C)CC2)c1
Potency [1]: inactive
Potency [2]: inactive
Potency [5]: inactive
Potency [4]: 20.1 µM (active)

OCc1ccc(-c2ccc3ncnc(N4CCOCC4)c3c2)o1
Potency [1]: 11.3 µM (active)
Potency [2]: 1 µM (active)
Potency [3]: inactive
Potency [4]: 3.18 µM (active)

COc1cccc(-n2cc(C(=O)Nc3cccc(C(F)(F)F)c3)c3ccccc3c2=O)c1
Potency [1]: inactive
Potency [2]: 11.2 µM (active)
Potency [5]: inactive

Cc1ccc(C(=O)NC2CCN(Cc3cccc(-c4cccc(C)c4)c3)CC2)cc1
Potency [1]: inactive
Potency [2]: inactive
Potency [5]: inactive
Potency [4]: inactive

O=C(Nc1cccc(-c2nc3cc(Cl)ccc3o2)c1)c1cc([N+](=O)[O-])ccc1N1CCOCC1
Potency [1]: inactive
Potency [2]: inactive
Potency [5]: inactive
Potency [4]: inactive

Cc1ccc(CSc2ccc3nnc(CCNS(=O)(=O)c4ccc(C)cc4)n3n2)cc1
Potency [1]: inactive
Potency [2]: inactive
Potency [5]: inactive

COc1ccnc(NC(=S)N2CCN(c3ccccc3C(F)(F)F)CC2)c1
Potency [1]: inactive
Potency [2]: 14.1 µM (active)
Potency [5]: 11.3 µM (active)
Potency [4]: 5.65 µM (active)

O=C(O)c1ccccc1SC1=NS(=O)(=O)c2ccccc21
Potency [1]: inactive
Potency [2]: inactive
Potency [5]: inactive
Potency [3]: inactive
Potency [4]: inactive

C[C@H]1[C@H](/C=C/c2ccc(-c3ccccc3C#N)cn2)[C@@H]2[C@@H](C)OC(=O)[C@@H]2C[C@@H]1C
Potency [6]: inactive

Cc1ccccc1C#Cc1ccc(CCC(=O)O)cc1
Potency [6]: inactive

c1cn2cc(-c3ccc4cn[nH]c4c3)nc(Nc3ccc(N4CCOCC4)cc3)c2n1
Potency [7]: 5.25 µM (active)
Potency [8]: 1.66 µM (active)
Potency [9]: 4.17 µM (active)
Potency [10]: 1.32 µM (active)

N#Cc1ccc2[nH]cc(CCCCN3CCN(c4ccc5oc(C(N)=O)cc5c4)CC3)c2c1
Potency [6]: inactive

— PubChem BioAssay (NCATS)
